The values below come from the supplement of paper PMC6555819.

Common to all, as to assay: PBM binding z-score (relative to random genomic background probes); higher = stronger binding; sequences stand for … in GC…GCGATTGACAGCGTAGAATGAAGG
Assay [1] has as its system FXR:RXRa (NR concentration 270 nM, RXRa partner concentration 90 nM). The method, boiled down:
(§1)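 On custom Agilent 4×180K arrays, double-stranded probes with 34-nt variable regions carried direct-repeat seeds, single-nucleotide variants, half-site ablations or random human genomic background. Ligand-free nuclear receptor dimers were applied for 1 h, and binding was read with antibodies against each partner (one per run). Binding z-scores come from regression-normalized fluorescence, with the random background probes as reference.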

Assay [2] concerns LXRa:RXRa (NR concentration 270 nM, RXRa partner concentration 90 nM). The method, boiled down: as §1
The subject of assay [3] is LXRa homodimer (NR concentration 270 nM). The method, boiled down: as §1
Assay [4] concerns LXRb:RXRa (NR concentration 270 nM, RXRa partner concentration 90 nM). In a few lines:
as §1

Assay [5] has as its system LXRb homodimer (NR concentration 270 nM). The method, boiled down: as §1
Assay [6] has as its system PPARa:RXRa (NR concentration 270 nM, RXRa partner concentration 90 nM). In a few lines: as §1
Assay [7] deals with PPARg:RXRa (NR concentration 180 nM, RXRa partner concentration 90 nM). In a few lines: as §1
Assay [8] concerns PPARg:RXRa 270nM:90nM, anti-RXR (NR concentration 270 nM, RXRa partner concentration 90 nM). The method, boiled down:
as §1

Assay [9] deals with PPARg:RXRa 30nM:10nM, anti-RXR (NR concentration 30 nM, RXRa partner concentration 10 nM). The method, boiled down: as §1
For assay [10], the system named is PPARg:RXRa 90nM:30nM, anti-RXR (NR concentration 90 nM, RXRa partner concentration 30 nM). In a few lines: as §1
Assay [11] relates to PPARg:RXRa DBDmut IVT, anti-RXR (DBD mutation: RXRa K156A/R161A, NR concentration 270 nM, RXRa partner concentration 90 nM). The method, boiled down:
as §1

For assay [12], the system named is PPARg:RXRa IVT, anti-PPARg (NR concentration 270 nM, RXRa partner concentration 90 nM). In a few lines: as §1
Assay [13] deals with PPARg DBDmut:RXRa IVT, anti-PPARg (DBD mutation: PPARg1 K132A/R137A, NR concentration 270 nM, RXRa partner concentration 90 nM). The method, boiled down:
as §1

The test system of assay [14] is PPARg DBDmut IVT, anti-PPARg (DBD mutation: PPARg1 K132A/R137A, NR concentration 270 nM). In a few lines:
as §1

The test system of assay [15] is PPARg homodimer (NR concentration 180 nM). In a few lines: as §1
Assay [16] relates to PXR:RXRa (NR concentration 270 nM, RXRa partner concentration 90 nM). In a few lines: as §1
The test system of assay [17] is PXR homodimer (NR concentration 270 nM). In a few lines: as §1
Assay [18] concerns RARa:RXR (NR concentration 270 nM, RXRa partner concentration 90 nM). The method, boiled down:
as §1

The test system of assay [19] is RARa homodimer (NR concentration 270 nM). The method, boiled down: as §1
Assay [20] concerns RARb:RXRa (NR concentration 270 nM, RXRa partner concentration 90 nM). In a few lines:
as §1

As to TCTTGTAGATCAAACGTTAAGAAAGCCGAAGCCT, the PBM binding z-score in [1] is 0.211; in assay [2], 0.363; in assay [3], -0.0781; in assay [4] it was 0.18; in [5], -0.0447; in [6], 0.988. In addition, the PBM binding z-score was 0.748 in assay [7]; 3.17 in assay [8]; 3.27 in assay [9]; 3.48 in assay [10]; 2.23 in assay [11]; 0.376 in assay [12]. In addition, the PBM binding z-score in assay [13] is 0.781; in assay [14], 0.516; in [15], -0.0553; in assay [16], 0.00909; in [17] it was -0.155; in assay [18], 0.0712. Further, the PBM binding z-score in assay [19] was -0.409; in [20], -0.19.
For ATCTCTAGGTAAGAGTTCAGTGAATCCCGAGGAT, the PBM binding z-score in assay [1] was 0.291; in assay [2], 1.13; in [3], 0.982; in [4], 0.873; in assay [5] it was 0.69; in [6], 3.22. Besides, the PBM binding z-score in [7] turned out to be 5.23; in [8], 6.11; in [9] it was 4.98; in assay [10], 6.44; in [11], 1.35; in assay [12], 2.7. In addition, the PBM binding z-score in assay [13] was found to be 0.769; in [14], 1.17; in assay [15], 1.09; in assay [16], 2.32; in [17] it was 2.16; in assay [18] it was 0.952. In addition, the results for the PBM binding z-score in assay [19] and in assay [20] were 0.264 and 1.96, respectively.
Take TCGAGTAGGTTACCAATGTGGCATTCAGCTTTCT: the PBM binding z-score in assay [1] is 0.261; in assay [2], 1.41; in assay [3], -0.667; in [4] it was 0.671; in [5], 0.104; in assay [6] it was 0.803. Moreover, the PBM binding z-score in assay [7] is 0.268; in assay [8], 1.09; in assay [9], 0.936; in assay [10], 1.08; in [11] it was 3.64; in assay [12] it was 2.82. Moreover, the PBM binding z-score in assay [13] was -0.0688; in assay [14], -0.478; in assay [15], -0.26; in [16], 0.165; in [17] it was -0.485; in [18], 0.147. Besides, the values for the PBM binding z-score in assay [19] and in assay [20] were -1.11 and 0.736, respectively.
Consider CCTAGCAGGCCAATCTGGATCACTCAAGGCTTGA, for which the PBM binding z-score in assay [1] was -0.3; in assay [2], -0.327; in [3] it was -0.53; in assay [4], -0.467; in assay [5], -0.696; in assay [6], -0.131. Also, the PBM binding z-score in assay [7] is 0.141; in assay [8], -0.529; in assay [9], -0.702; in assay [10] it was -0.514; in assay [11] it was 1.73; in assay [12], 0.817. In addition, the PBM binding z-score in assay [13] is -1.11; in assay [14], -1.19; in assay [15], -0.873; in [16] it was -0.635; in assay [17] it was -0.965; in assay [18], -0.47. Moreover, the PBM binding z-score in [19] was -0.695; in assay [20], 0.0834.
CCTACTGGGCCATTTAGAGGTCATTGATCATATG: the PBM binding z-score amounted to 2.82 in assay [1]; 4.87 in [2]; 8.57 in assay [3]; 3.98 in assay [4]; 0.803 in [5]; 3.78 in assay [6]. Moreover, the PBM binding z-score amounted to 2.24 in assay [7]; 3.15 in [8]; 0.977 in [9]; 2.11 in [10]; 3.95 in assay [11]; 4.32 in assay [12]. Also, the PBM binding z-score stood at 0.156 in [13]; 0.0335 in [14]; 2.07 in assay [15]; 4.7 in [16]; 2.25 in assay [17]; 4.46 in assay [18]. The PBM binding z-score in assay [19] was 0.647; in assay [20], 2.89.
GCGACTGGGGCAAAGCAGGTTACCAAAAGGTTGG: the PBM binding z-score is 0.475 in assay [1]; 0.517 in [2]; -0.168 in assay [3]; 0.19 in assay [4]; -1.32 in assay [5]; 1.78 in assay [6]. Also, the PBM binding z-score was 1.11 in [7]; 1.55 in [8]; -0.194 in assay [9]; 0.774 in assay [10]; 4.78 in [11]; 3.6 in assay [12]. Besides, the PBM binding z-score in [13] is -0.303; in assay [14] it was -0.695; in assay [15] it was -0.131; in assay [16], 0.48; in assay [17], -0.452; in assay [18], 0.862. For the same sequence, the figures for the PBM binding z-score in assay [19] and in assay [20] were -0.773 and 1.02, respectively.
Consider CCTAGTTGGTCAAGGCCACACACGCTATAGGTAC, for which the PBM binding z-score was 0.421 in assay [1]; 0.312 in assay [2]; 0.477 in [3]; 0.547 in assay [4]; 0.294 in [5]; 0.252 in [6]. Moreover, the PBM binding z-score in [7] is 0.917; in [8] it was 0.608; in [9], -0.0145; in assay [10], 0.142; in assay [11] it was 1.25; in assay [12], 1.16. For the same sequence, the PBM binding z-score was found to be 0.294 in assay [13]; 0.121 in assay [14]; 1 in [15]; 0.291 in assay [16]; 1.6 in assay [17]; 0.34 in assay [18]. The values for the PBM binding z-score in assay [19] and in [20] were 0.796 and 1.76, respectively.
